Source: PubChem BioAssay
Compounds with a hit are over-represented: about 2% of the library has one in this group of screens.
PKA-R1A activ = PKA-R1A complex activation. PKA-R1A dissociation, Cy5-IP20 fluorescence polarization; scaled: DMSO 0%, 113 µM cGMP 100%. activation, % at 11.4 µM. actives 0.083% (n = 340,000). AID 504707;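 active = percent activation above the mean of all tested compounds plus 3 SD, cut at about 19% in these data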;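 also: higher means more PKAc released from R1A so a rise in polarization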
MsrA inh = bovine MsrA inhibition; purified bovine MsrA, absorbance read-out; inhibition, % at 15.5 µM; actives 0.75% (n = 360,000); AID 651718;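 also: 0% = vehicle wells with enzyme and 100% = reference inhibitor wells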
bovine MsrA act = activators of bovine methionine sulfoxide reductase A. purified bovine MsrA, absorbance read-out. activation, % at 10.6 µM. actives 0.3% (n = 360,000). AID 602163; in the data active = activation above about 7.5%;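 also: 0% = vehicle and 100% = reference activator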
PKA-R2B activ = PKA-R2B complex activation. activation, % at 11.4 µM. PKA-R2B holoenzyme dissociation, Cy5-IP20 fluorescence polarization; R2B truncated from residue 108, S112A mutant; 0% DMSO only, 100% 113 µM cGMP. AID 504700. actives 0.079% (n = 340,000);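 active = activation above a cutoff set at the mean over all compounds plus 3 SD, cut at about 18% in these data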;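 also: higher means more holoenzyme dissociation and a rise in polarization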
Target sequence (P31323 whole entry, looked up, other chains not shown, the tested form may be a part): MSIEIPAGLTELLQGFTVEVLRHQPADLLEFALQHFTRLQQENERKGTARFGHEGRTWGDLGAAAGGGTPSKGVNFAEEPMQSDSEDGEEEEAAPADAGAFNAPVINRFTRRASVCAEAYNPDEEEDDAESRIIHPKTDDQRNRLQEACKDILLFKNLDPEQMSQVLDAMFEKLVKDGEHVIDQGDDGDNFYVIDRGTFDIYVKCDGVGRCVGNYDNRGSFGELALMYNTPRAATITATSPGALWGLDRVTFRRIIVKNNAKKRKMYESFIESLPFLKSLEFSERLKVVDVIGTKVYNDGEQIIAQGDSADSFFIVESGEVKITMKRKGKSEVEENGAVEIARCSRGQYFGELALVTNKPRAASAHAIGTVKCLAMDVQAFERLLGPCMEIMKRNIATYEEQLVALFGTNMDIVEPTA
Mot1-301 SUMO = inhibitors of SUMOylation pathway: yeast Mot1-301 growth rescue | growth rescue, % at 18.8 µM | actives 1% (n = 320,000) | S. cerevisiae Mot1-301 growth rescue, ATP luminescence, 38.5C; percent above DMSO median, 100 means doubled;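 active = every valid replicate shows activation above 250% relative to neutral control wells; inactive = the rest, any valid replicate at or below 250%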;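 also: OY570 slx delta 5 strain wells were the positive control but not used for scaling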
MsrA inh confirm = bovine MsrA inhibition, confirmed; shares compounds with MsrA inh; purified bovine MsrA, absorbance read-out; inhibition, % at 15.5 µM; actives 41% (n = 2,300); AID 651822;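 also: coupled to thioredoxin reductase with NADPH and selenocystamine and DMSO as substrate; 0% = vehicle only and 100% = full effect of reference inhibitor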
Numbers without * were called inactive; / = not tested or not shown. Rule as the data show it, unless noted: active = inhibition above about 4.5%; inactive = the rest.

SMILES	PKA-R1A activ	MsrA inh	bovine MsrA act	PKA-R2B activ	Mot1-301 SUMO	MsrA inh confirm
Cc1cc(C)n(C(=O)CNC(=O)c2cccc(Cl)c2)n1	-20	0	-2	-7	/	/
O=c1oc2ccccc2c2c1ccc1ccccc12	-4	6.2*	-2	-3	/	5.0*
CC1CN(C(=O)/C=C/c2ccc3c(c2)OCO3)CC(C)O1 (stereo not given)	6	6.0*	-13	5	-17	1
Cc1cccc(-n2c(-c3ccco3)n[nH]c2=S)c1	1	0	2	-3	-8	/
O=C(N1CCCCC1)C1(S(=O)(=O)c2ccccc2)CC=CC1	11	1	-4	-8	-26	/
C/C(=N\Nc1ccc(S(N)(=O)=O)cc1[N+](=O)[O-])c1ccco1	-1	9.2*	-7	0	20	5.4*
C=CCO[C@H]1CN(C(=O)OC)[C@@H](c2ccccc2Br)C[C@H]1OCC=C	/	0	/	/	/	/
COC(=O)C1=C/C=C\CN(C(c2ccccc2)c2ccccc2)/C=C\1C(=O)OC	10	0	-1	-4	/	/
CCOc1ccccc1-c1cnc(NC)cn1	/	1	-6	/	/	/
O=C(Nc1ccc(F)cc1)OC[C@@H]1CSCCS(=O)(=O)N1	/	1	/	/	/	/
COc1cccc(/C(C)=N/Nc2ccc(S(=O)(=O)N3CCCCC3)cn2)c1	2	4.8*	-7	-12	21	3
CCCNC(=O)c1cc(C2CCCCN2C(=O)c2ccc(C(C)C)cc2)on1 (stereo not given)	/	0	-3	/	/	/
COc1ccc2cc(C(=O)N/N=C/c3cc(OC)c(OC)c(OC)c3)[nH]c2c1	6	5.8*	-8	8	74	6.4*
Cc1cc(/C=C(/C#N)c2nc3ccccc3[nH]2)c(C)n1-c1cc(C(=O)O)cc(C(=O)O)c1	-7	4.9*	-5	4	/	3
CCC(=O)N/N=C/c1ccc(-c2ccc(Cl)cc2)o1	2	4.8*	-4	0	52	4
O=c1c2ccccc2sn1-c1ccccc1F	-2	0	6	-6	/	/
Cc1ccc(CSCCNC(=O)c2ccc(C)cc2)cc1	6	2	-11	-6	237	/
COc1ccc(-c2cc(=O)oc3c(C)c(OC(C)C(C)=O)ccc23)cc1 (stereo not given)	-2	22*	-2	1	-3	16*
CCn1nnc(-c2ccccc2NC(=O)c2cc(OC)c(OC)c(OC)c2)n1	-7	0	-8	-5	-22	/
COc1ccc(N(C(=O)c2ccco2)C(C(=O)NC2CCCC2)c2ccccc2)cc1 (stereo not given)	0	-1	3	-3	-5	/
N#Cc1ccc(CSc2nnc(NC(=O)c3ccc(=O)[nH]c3)s2)cc1	5	6.0*	-2	0	-8	2
Cc1ccc(Nc2ccc([N+](=O)[O-])nc2[N+](=O)[O-])cc1	-3	5.3*	-7	-7	60	5.0*
O=C(O)COc1ccc(/C=N/NC(=O)/C(=C/C=C/c2ccccc2)NC(=O)c2ccccc2)cc1	-3	8.4*	-11	2	1	7.9*
CC(NC(=O)C12CC3CC(CC(C3)C1)C2)c1ccc(F)cc1 (stereo not given)	-8	0	-2	-9	-9	/
COC(=O)C1=C(C)N(CC(C)C)C(=S)NC1c1cccc(Br)c1 (stereo not given)	/	-1	/	/	/	/
SMILES	PKA-R1A activ	MsrA inh	bovine MsrA act	PKA-R2B activ	Mot1-301 SUMO	MsrA inh confirm
COc1cc2c(cc1OC)CN(c1ccc([N+](=O)[O-])cc1C#N)CC2	-3	1	-3	-4	-10	/
CC(C)OC(=O)/C(=C/c1ccc2c(c1)c1ccccc1n2C)NC(=O)c1ccccc1	-2	4.8*	-13	0	311	3
O=C(NC1CCCCC1)OC[C@@H]1CSCCS(=O)(=O)N1	/	2	/	/	/	/
Cc1nc2c(o1)C(=O)c1ccccc1C2=Nc1ccccc1	-2	8.9*	-2	-7	/	15*
CCN(CC)c1ccc(C=Nc2ccc(C)cc2)c(O)c1	-7	6.9*	-2	-2	-7	6.3*
CN(C)/C=N/c1ncc(C(=O)c2ccccc2)s1	-6	5.6*	-6	4	/	4.7*
NC(=O)C1c2ccccc2CSc2ccccc21 (stereo not given)	5	0	-2	2	14	/
CC(C)C[C@H]1COc2cccc(N3CCCC3)c2S(=O)(=O)N1	/	1	/	/	/	/
C[C@@H]1Cn2cnc(C(=O)N[C@@H](C)c3ccccc3)c2C(=O)N1	-5	-1	-1	0	/	/
NC(=O)COc1ccc2oc(=O)cc(-c3cc4ccccc4o3)c2c1	-2	23*	-4	-2	95	20*
Cc1cc2c(nc1C)CCCN2S(=O)(=O)c1cccs1	/	0	/	/	/	/
COc1ccc(/C=N/NC(=S)Nc2cccc(C(=O)O)c2)cc1OC	-1	7.6*	-3	-3	22	5.6*
Cn1cc(C(=O)N/N=C/C=C/c2ccccc2)ccc1=O	-5	9.7*	-4	7	-7	5.1*
CN(C)c1ccc(NC2=C(Cl)C(=O)c3ccccc3C2=O)cc1	3	8.2*	-1	-2	-27	3
CC1(C)CC(N2CCCCC2)=CC(=[N+]2CCCCC2)C1	6	10*	-8	-1	-2	8.1*
COc1ccc(-n2nnnc2C(c2ccnc3ccccc23)N2CCN(C/C=C/c3ccccc3)CC2)cc1 (stereo not given)	/	1	-12	/	/	/
CCOc1ccccc1-n1c(=S)sc2c(=O)n(-c3ccc(F)cc3)c(SCC(=O)O)nc21	-15	5.6*	-3	-3	94	2
Clc1ccccc1/C=C/C=N/Nc1nc(N2CCOCC2)nc(N2CCOCC2)n1	-14	5.3*	-2	-1	/	4
COc1ccc(NC(=O)C2=CC(c3ccc(OC)cc3)=NS(=O)(=O)N2C)cc1	-6	5.4*	-2	6	-4	2
O=C(O)c1ccc(-c2ccc(/C=N/Nc3ccc([N+](=O)[O-])cc3)o2)cc1	-20	1	-10	-9	197	/
C=CCNc1cccc2c1S(=O)(=O)N[C@H](C)CO2	/	0	/	/	/	/
COc1ccc(-n2nnc3c(SC(C(C)=O)C(=O)N(C)C)ncnc32)cc1 (stereo not given)	-1	5.4*	-5	10	-6	3
O=C(/C=C/c1cccs1)Nc1ccncc1	-1	5.9*	-7	2	-2	5.3*
NC(=S)NN=Cc1cc(-c2cccc(N)c2)ccn1	-2	3	-1	-6	/	/
